Results reported in ChEMBL document CHEMBL3988442, “University of Dundee, Small-Polar-MMV Screening Library” (2021).

Assays:
[1] = target: T1, Aspartate--tRNA(Asp/Asn) ligase (Mycobacterium tuberculosis (strain ATCC 25618 / H37Rv)) (UniProt P9WFW3); assay: Assay for Asp RNA synthetase-1 from Mycobacterium tuberculosis; assay type: functional; design: scale not given: direction of the effect not stated beside the values; settings: 30 µM; further: in the data most compounds retested in dose-response had high values
T1 sequence (whole entry): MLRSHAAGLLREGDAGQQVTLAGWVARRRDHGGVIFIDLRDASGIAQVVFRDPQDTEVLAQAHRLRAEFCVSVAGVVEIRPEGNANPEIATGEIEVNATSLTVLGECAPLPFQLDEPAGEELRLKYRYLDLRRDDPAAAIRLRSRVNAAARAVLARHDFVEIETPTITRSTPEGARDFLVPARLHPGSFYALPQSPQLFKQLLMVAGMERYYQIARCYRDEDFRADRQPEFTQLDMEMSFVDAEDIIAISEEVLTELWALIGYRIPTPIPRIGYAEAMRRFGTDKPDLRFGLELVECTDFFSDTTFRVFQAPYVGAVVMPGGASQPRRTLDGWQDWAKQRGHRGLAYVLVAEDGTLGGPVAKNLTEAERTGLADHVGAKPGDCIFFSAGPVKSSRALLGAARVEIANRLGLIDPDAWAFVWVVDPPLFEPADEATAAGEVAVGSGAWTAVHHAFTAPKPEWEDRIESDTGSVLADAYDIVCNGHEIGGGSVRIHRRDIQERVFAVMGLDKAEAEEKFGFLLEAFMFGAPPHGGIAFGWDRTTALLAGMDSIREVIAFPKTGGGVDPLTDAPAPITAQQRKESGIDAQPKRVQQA

[2] = target: Shiga toxin 2 (Escherichia coli O157:H7) (UniProt P09385+P09386); assay: E. coli 0.157:H7 Shiga Toxin SOP - stx2 screening assay; assay type: functional; design: scale not given: direction of the effect not stated beside the values; settings: 30 µM

| SMILES | Percent Effect [1] [%] | Percent Effect [2] [%] |
| --- | --- | --- |
| Clc1ccc(-n2cc(CNC3CCc4ncnn4C3)cn2)cc1 (configuration not stated) | -5.31 | -39.9 |
| CCc1n[nH]c(C2CN(CCc3ccncc3)CCO2)n1 (configuration not stated) | -1.5 | 11.6 |
| CC(=O)N1CCCC1c1nccnc1Nc1cccc(C)n1 (configuration not stated) | 1.07 | -5.74 |
| COc1ccc(Br)c(C(=O)NCC2CCN(C(=O)c3ccoc3)CC2)c1 | -5.03 | 0.84 |
| O=C(c1ccccn1)N1Cc2nccn2CC(COc2cccnc2)C1 (configuration not stated) | 3.15 | -14.8 |
| CC(=O)N1[C@H](Cn2cncn2)C[C@@H]2CN(S(C)(=O)=O)CC[C@@H]21 | 2.85 | -36.4 |
| CC(C)NC(=O)[C@@H]1C[C@H](N)CN1C(=O)c1cc2ccccc2[nH]c1=O | -2.73 | -0.544 |
| COc1c(CNCc2ccc(CN(C)C)cc2)c(C(C)C)nn1C | 0.7 | 16.1 |
| Cc1nc2cc(O)nn2c(C)c1CCC(=O)N(C)Cc1cscn1 | 8.09 | 4.66 |
| CNC(=O)c1cccc(NC(=O)CN2CCN(S(C)(=O)=O)CC2)c1 | -5.52 | 1.24 |
| Cc1ccc2oc(C(=O)N3CCC(C(=O)N4CCCC4)CC3)cc2n1 | 1.57 | -16.4 |
| Cc1cc(CN(C)C(=O)C2CCCN(C(=O)c3ccc(Cl)cc3)C2)no1 (configuration not stated) | 8.83 | -26.7 |
| N#Cc1c(F)cccc1N1CCC(NS(=O)(=O)c2cccs2)CC1 | 10.6 | -25.2 |
| Cc1ncc2c(n1)CCCC2NC(=O)c1ccncc1 (configuration not stated) | 2.71 | -63.8 |
| CCn1c(C)cc(C(=O)N2CCCC(c3nc(C)no3)C2)c1C (configuration not stated) | 3.31 | 9.36 |
| CCCc1nc(C(C)(C)NC(=O)C2CC(=O)N(CC3CC3)C2)no1 (configuration not stated) | 3.35 | 20 |
| CC(C)CC(=O)N1C[C@@H]2CCN(c3ncccn3)C[C@@H]2C1 | 4.21 | -21.6 |
| CC(C)NC(=O)Nc1ccc(CNCc2cccc(OC(F)F)c2)cc1 | 4.98 | -103 |
| CCc1nc(C2CCCN2C(=O)CCNS(C)(=O)=O)no1 (configuration not stated) | -7.34 | -0.995 |
| COc1ccc(CN2CC[C@H]3[C@H]2CCN3C(=O)c2cnn(C)c2)cc1 | -0.229 | -7.37 |
| CCc1nc(C2CCCN(C(=O)CN(C)S(C)(=O)=O)C2)no1 (configuration not stated) | -3.98 | -6.61 |
| CCCn1ccc2ccc(NC(=O)N(C)CCOC)cc21 | -4.94 | -13.1 |
| CC(C)N1CCO[C@H]2CN(C(=O)c3ccc(N(C)C)cc3)C[C@H]21 | 2.49 | -4.13 |
| COCC1CC2(CCN(Cc3cnn(C)c3)CC2)CN1c1ncccn1 (configuration not stated) | -0.238 | -22.6 |
| COc1ccc(C(CO)NC(=O)Nc2cccnc2)cc1 (configuration not stated) | -1.35 | -19.2 |
| CCn1ccnc1CN1CCN(C(C)C(=O)NC2CCCCC2)CC1 (configuration not stated) | -1.01 | 22 |

| SMILES | Percent Effect [1] [%] | Percent Effect [2] [%] |
| --- | --- | --- |
| O=S(=O)(c1ccccc1)N1CCCCC1c1cc[nH]n1 (configuration not stated) | 4.1 | 62 |
| CC(=O)N(Cc1ncc(C(C)C)o1)C1CCN(Cc2ncc[nH]2)C1 (configuration not stated) | 5.3 | 10.9 |
| COc1ncccc1CNC(=O)c1cccc(C)n1 | -1.63 | -24.7 |
| Cc1cc(CNC(=O)C2CCCCN2C(=O)OC(C)(C)C)no1 (configuration not stated) | 0.607 | 10.5 |
| Fc1cccc(N2CCCC3(CN(Cc4ccncc4)CCO3)C2)c1 (configuration not stated) | 5.63 | -4.22 |
| Cc1cc(CN2CCCC2c2noc(C3CC3)n2)c2ccccc2n1 (configuration not stated) | 2.68 | 9.51 |
| COc1cccc2c1OCC(NC(=O)NCc1cccs1)C2 (configuration not stated) | 1.53 | 3.63 |
| Cc1cc(C[C@@H]2COC[C@H]2NCc2ccccc2C(F)(F)F)on1 | 2.34 | -7.33 |
| Cc1ccc(N2CCCC(NCc3ccc(C)o3)C2)nn1 (configuration not stated) | -0.626 | -32.5 |
| Cc1ccc(CN2CCOC3(COCCN(CCN(C)C)C3)C2)o1 (configuration not stated) | 5.87 | -4.4 |
| CC1=NN(c2ccc(C(=O)N3CCCC(n4ccnc4)C3)cc2)CC1 (configuration not stated) | 1.08 | -30.6 |
| COCC(=O)N1Cc2cn(C)nc2C(COc2cccnc2)C1 (configuration not stated) | 0.598 | -21.7 |
| Cn1ccnc1CN1CCC2(CC(=O)N(c3cccc(F)c3)C2)C1 (configuration not stated) | 6.19 | -33.1 |
| CCc1nccn1C1CCCN(C(=O)c2ccc3nncn3c2)C1 (configuration not stated) | -8.68 | 7.36 |
| CC(C)c1nn(CC(=O)N2CCCCC2)c(=O)c2c1cnn2C(C)(C)C | -5.41 | 2.7 |
| CCn1nnc2cc(C(=O)N3CCCC3Cn3cc(C)cn3)ccc21 (configuration not stated) | -2.54 | 0.821 |
| NC(=O)CC1CCN(C(=O)NCc2ccccc2-n2cccn2)CC1 | -3.48 | -4.75 |
| Cc1nc(CN(C)C2CCN(Cc3sc(C)nc3C)C2)no1 (configuration not stated) | 0.197 | -0.768 |
| CCNC(=O)c1nnc2ccc(N3CCOCC3)cc2n1 | 0.9 | -20.2 |
| COCC(=O)N1CCC2(CC1)CCN(Cc1ccccn1)C2=O | 3.22 | 7.27 |
| CCN(Cc1cccc2c1OCO2)C(=O)C(C)c1cccnc1 (configuration not stated) | 1.18 | -4.53 |
| CN1CCN(C[C@@H]2OC[C@H]3CN(Cc4ccsc4)CC[C@H]32)CC1 | -4.08 | 3.13 |
| Cc1nc2c(c(C)c1CC(=O)Nc1cccc(C#N)c1)c(=O)[nH]n2C | 4.67 | 5.09 |
| O=C(NCC1CCOCC1)[C@@H]1C[C@@H]2CCN(Cc3ccco3)C[C@H]2O1 | 0.32 | 4.1 |
| Cc1nc(CN(C)C2CCN(Cc3nc4ccccc4s3)C2)no1 (configuration not stated) | -0.253 | 0.376 |
| CC(=O)NC1CCCN(C(=O)Nc2cnc3c(cnn3C(C)C)c2)C1 (configuration not stated) | -4.11 | 18 |

| SMILES | Percent Effect [1] [%] | Percent Effect [2] [%] |
| --- | --- | --- |
| N#Cc1ncn(CCC(=O)Nc2c(Cl)cccc2Cl)n1 | 6.68 | -17.7 |
| CCn1cnnc1CNC(=O)N(C)Cc1ccc(F)c(F)c1 | -2.12 | 18.2 |
| CC(COc1ccccc1)NCc1nc(-c2cccnc2)no1 (configuration not stated) | -2.31 | 1.39 |
| CCOCC1CN(Cc2cnn(C)c2)Cc2ncn(CC3CC3)c21 (configuration not stated) | 2.64 | 3.02 |
| CCNc1cc2c(nn1)CCN(C(=O)Cc1noc3ccccc13)C2 | -2.87 | 24.9 |
| Cc1nc(C(C)C)sc1C(=O)NS(=O)(=O)c1ccc(C#N)cc1 | -3.09 | 0.0303 |
| CCn1cc(NC(=O)NCc2ccc(CN3CCOCC3)cc2)cn1 | 3.24 | -35.1 |
| O=C1N(c2ccccc2)Cc2nc(=O)[nH]n21 | -0.29 | -29.1 |
| Cc1cnn(CC2CCCCN2CCn2cncn2)c1 (configuration not stated) | -2.34 | -38 |
| Cc1cccc(NC2CCN(C(=O)Nc3cc(F)cc(F)c3)CC2)n1 | -4.31 | -78.9 |
| Cc1nccc(-c2cccc(NCC(=O)N3CCc4sccc4C3)c2)n1 | -0.955 | 8.31 |
| CC1CN=C(N2CCN(C(=O)Nc3nc(-c4ccccc4)ns3)CC2)S1 (configuration not stated) | 3.62 | -38.1 |
| O=C(C1SCCc2sccc21)N1CCN(CCO)CC1 (configuration not stated) | -0.774 | 24.8 |
| CCC(=O)N1Cc2nccn2CC(CN(C)Cc2cccnc2)C1 (configuration not stated) | 7.49 | -5.95 |
| Cc1ccsc1CN(C)Cc1nc2c(cnn2C)c(=O)[nH]1 | -2.46 | -6.66 |
| COc1cc(C)nc(N2CCN(C(=O)COCC(F)(F)F)CC2)n1 | -2.06 | -20.7 |
| CN(CC1(O)CCCCC1)C1CCCN(Cc2noc(C3CC3)n2)C1 (configuration not stated) | -2.39 | 23.8 |
| Cc1cc(C2CCCN(C(=O)c3cnccn3)C2)ccn1 (configuration not stated) | -0.521 | -14.3 |
| Cn1ccc2ccc(C(=O)N3CCN(C(=O)N4CCOCC4)CC3)cc21 | -0.0331 | 7.14 |
| O=C(c1cc2c(s1)CCC2)N1CCCCC1Cn1cccn1 (configuration not stated) | 1.25 | 11.1 |
| CC(=O)N(Cc1noc(C)n1)C1CCN(Cc2ccon2)C1 (configuration not stated) | -1.5 | -70.9 |
| O=C(Nc1cnn(CCN2CCOCC2)c1)c1ccccn1 | -1.48 | 19.4 |
| CCN1CC2(CC1=O)CN(Cc1cnn(C)c1)CCN(C(C)=O)C2 (configuration not stated) | 1.68 | -2.37 |
| Cc1ccc(CNC(=O)NCc2csc(C)n2)cn1 | -3.34 | -8.48 |
| CCN1CCN(c2ccc(F)cc2C(C)NCc2noc(C)n2)CC1 (configuration not stated) | -3.26 | -6.75 |
| COc1c(CNC(c2ccc(F)cc2)C(C)(C)C)c(C)nn1C (configuration not stated) | -1.59 | 40.7 |

| SMILES | Percent Effect [1] [%] | Percent Effect [2] [%] |
| --- | --- | --- |
| Cc1nc(C2CCCN(C(=O)c3cccc(S(C)(=O)=O)c3)C2)no1 (configuration not stated) | -2.72 | -6.27 |
| Cc1ncsc1C(=O)NC1CCN(CC(=O)N(C)c2ccccc2)CC1 | -3.57 | 34 |
| Cc1noc(C)c1-c1cncc(C2CCCN2Cc2cncnc2)n1 (configuration not stated) | -2.78 | 0.369 |
| CCOCC1CC2(CCN(C(=O)c3ccccc3F)CC2)CO1 (configuration not stated) | 3.1 | 5.12 |
| O=C(Cn1cc(I)cn1)N1CCCC1 | -4.62 | -0.574 |
| Fc1ccc2[nH]c(C3CCCN3CCc3ccccn3)nc2c1 (configuration not stated) | 7.64 | -16.2 |
| CN(Cc1ccco1)C(=O)C1CSCN1C(=O)c1cccnc1 (configuration not stated) | 2.02 | 13.1 |
| CCn1ccnc1CN1CCC(N(C)Cc2ncc(C)o2)C1 (configuration not stated) | -4.45 | -39.6 |
| Cc1ccc(CN2CCCn3c(nc(CN4CCCC4)cc3=O)C2)s1 | 4.32 | 7.63 |
| Cc1ccc(-c2cc(CNC(=O)N3CCC(CO)CC3)on2)cc1 | 3.99 | 16.1 |
| Cc1nc2cc(C3CCN(Cc4cccc(F)c4F)C3)nn2c(O)c1C (configuration not stated) | 2.37 | -139 |
| c1cncc(-c2nccc(CN3CCCC3)n2)c1 | 2.87 | -20.7 |
| CSCc1cccc(S(=O)(=O)NCCCO)c1 | 13.1 | -26.7 |
| CC(C)S(=O)(=O)NCC1CCCN(C(=O)c2ccc3c(c2)OCCO3)C1 (configuration not stated) | 6.79 | -18.1 |
| Cn1c(Nc2cn[nH]c2)c(C#N)c(=O)n(C)c1=O | -0.24 | -19.1 |
| CNC(=O)[C@@]12CCCN(c3ncccn3)[C@@H]1CN(C(=O)NC(C)C)C2 | 1.62 | -25.1 |
| CC(C)N1CCCC2(CCN(C(=O)CCCn3cncn3)C2)C1=O (configuration not stated) | -0.717 | 11.1 |
| c1cnnc(N2CCCC2CNCc2cnc(N3CCCC3)nc2)c1 (configuration not stated) | 0.626 | -6.77 |
| O=C1CC2(CCN(c3nncs3)C2)CN1c1ccccc1 (configuration not stated) | 2.1 | -24.1 |
| O=C(CN1CCCC1Cn1cncn1)NC(C1CC1)C1CC1 (configuration not stated) | 2.42 | -2.93 |
| CCc1nnsc1C(=O)N1CCCN(Cc2cnn(C)c2)CC1 | 3.06 | 7.82 |
| CCN(Cc1nc2c(cnn2C)c(=O)[nH]1)c1ccc(OC)c(OC)c1 | 2.9 | -61.1 |
| CCC(C)NC(=O)Cc1c(C)nc2c(c1C)c(=O)[nH]n2C (configuration not stated) | 5.44 | -28.6 |
